Compound activity (PubChem BioAssay)
This is a sample that favours compounds with a hit; in the whole collection about 8.1% have one here.
Epigenetic derep – Quantitative High-Throughput Screen for Regulators of Epigenetic Control; murine LDR cells, GFP reporter derepression, 30 h; Potency, µM (highest dose often 53.9 µM), hits mostly activators; 280,000 compounds, 0.2% hits; AID 1865, 2009; further: nearly all actives have a fitted effect of over 60% in size
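GFP-positive cell count by laser-scanning cytometry (objects 20–120 um) after 30 h, 37 C compound exposure of murine LDR cells; reporter is CMV-GFP integrated at a silenced locus, inducible by HDAC or DNMT inhibitors.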
PINK1 expr mod – A Quantitative High throughput Screen to Identify Chemical Modulators of PINK1 Expression; PINK1 immunofluorescence, high-content cytometry, 24 h; Potency, µM (top dose mostly 76.6 µM), usual class: activators; 410,000 compounds, 0.2% hits; active means well fitted activation curve with a large enough effect; inconclusive means small, poorly fitted or top-dose-only effect; cell line not stated here; further: nearly all actives have a fitted effect of over 65% in size
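PINK1 protein level read as immunofluorescence by microplate cytometer in a fixed, stained stable cell line after 24 h exposure to five compound concentrations, with CCCP as control.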
ClpP mod – qHTS Assay for Activators of ClpP | Potency, µM (titrated, usually from 57.5 µM) | 340,000 compounds, 1.9% hits | ATP-dependent Clp protease proteolytic subunit (Bacillus subtilis (strain 168)), P80244 | purified B. subtilis ClpP, FRET peptide cleavage, 20 min; active means well fitted falling curve with a large enough effect; inconclusive means small, poorly fitted or top-dose-only effect; inactive means no such curve, though single readings can be large or run the other way; further: the source files actives as falling curves though it sought activators and does not explain the sign; nearly all actives have a fitted effect of over 65% in size
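ClpP 10 microg/mL final, pH 8 Tris/KCl buffer with BSA, glycerol, Tween-20; compound pinned in; FRET-FV substrate; RT 20 min; Ex320/Em430; ΔFRET vs ADEP 5.8 microM, DMSO, no enzyme.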
Gal4-VP16 FLuc – VP16 counterscreen qHTS for inhibitors of ROR gamma transcriptional activity; Drosophila S2 Gal4-VP16 UAS-luciferase, luminescence, 20 h; Potency, µM (series often up to 53.6 µM), most hits filed as inhibitors; 310,000 compounds, 3.5% hits; AID 2546, 2010;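 further: Gal4-VP16 expression switched on by copper sulfate through the metallothionein promoter; nearly all actives have a fitted effect of over 50% in size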
RORg inh – qHTS for inhibitors of ROR gamma transcriptional activity | Nuclear receptor ROR-gamma (Mus musculus), P51450 | Drosophila S2 Gal4-RORgamma UAS-luciferase reporter, 20 h | Potency, µM (series often up to 53.6 µM), actives largely listed as inhibitors | 310,000 compounds, 5.4% hits; further: nearly all actives have a fitted effect of over 60% in size
Target sequence (P51450 whole entry, looked up, the tested form may be a part): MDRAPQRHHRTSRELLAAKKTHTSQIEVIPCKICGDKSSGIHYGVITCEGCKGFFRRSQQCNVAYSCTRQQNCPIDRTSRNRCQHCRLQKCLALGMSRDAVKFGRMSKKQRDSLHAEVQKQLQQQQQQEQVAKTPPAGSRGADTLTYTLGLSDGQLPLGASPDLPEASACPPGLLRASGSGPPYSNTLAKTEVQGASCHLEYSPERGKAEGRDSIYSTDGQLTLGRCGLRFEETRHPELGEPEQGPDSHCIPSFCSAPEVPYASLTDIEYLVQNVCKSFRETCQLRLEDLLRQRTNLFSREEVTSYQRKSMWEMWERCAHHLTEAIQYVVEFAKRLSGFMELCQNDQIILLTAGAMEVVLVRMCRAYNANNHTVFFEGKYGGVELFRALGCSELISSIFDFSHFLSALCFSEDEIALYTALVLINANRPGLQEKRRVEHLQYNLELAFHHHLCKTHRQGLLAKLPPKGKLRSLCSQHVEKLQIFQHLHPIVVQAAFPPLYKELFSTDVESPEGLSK
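Schneider cells (Drosophila), stable Gal4 DBD–ROR gamma + UAS-luc; 1 hr cmpd preincubation; Cu2+ induction 700 uM final; 20 hr ambient; luminescence.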
Sfp PPTase inh – qHTS Assay for Inhibitors of Bacillus subtilis Sfp phosphopantetheinyl transferase (PPTase); AID 1490, 2009; Potency, µM, most hits filed as inhibitors; 4'-phosphopantetheinyl transferase ffp (Bacillus subtilis), Q9F4F7; 310,000 compounds, 3.5% hits; Biochemical Sfp PPTase activity, qHTS;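 further: the enzyme is Sfp with the accession as filed and its product quenches rhodamine fluorescence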
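Sfp 15 nM + cpd, 15 min RT; start w/ rhodamine-CoA 5 uM, BHQ-2-YbbR 12.5 uM (final); 50 mM Hepes pH 7.6, 10 mM MgCl2, 0.01% NP-40, 0.01% BSA; read 525/598 nm at 0 and 30 min.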
Hits are given with their value; [ ] = dose if it differs, or a comment. Unless noted, the call rests on the fitted dose curve; in most records, active means well fitted curve in the direction sought with a large enough effect; inconclusive means small, poorly fitted or top-dose-only effect, or another doubt; inactive means no such curve, though single readings can be large; an effect the other way counts as inactive or inconclusive.

Oc1c(N=NC(=S)Nc2ccccc2F)c2ccccc2n1Cc1ccccc1 was read as Epigenetic derep inactive, PINK1 expr mod inactive, ClpP mod inactive, Gal4-VP16 FLuc 3.5µM, RORg inh 2.8µM and Sfp PPTase inh inactive.
Cc1c(NC(=O)Nc2cccs2)cccc1[N+](=O)[O-] was read as Epigenetic derep inactive, PINK1 expr mod inactive, ClpP mod inactive, Gal4-VP16 FLuc inconclusive, RORg inh inconclusive and Sfp PPTase inh 50µM.
Screening COc1cc(OC)cc(-c2n[nH]c(=S)n2-c2cc(OC)ccc2OC)c1 returned Epigenetic derep inactive, PINK1 expr mod inactive, ClpP mod inconclusive, Gal4-VP16 FLuc inactive, RORg inh inconclusive and Sfp PPTase inh inactive.
Screening CCOc1ccc(/C=C2\SC(=S)N(CC(=O)N(CCO)C(C)(C)C)C2=O)cc1 returned Epigenetic derep inactive, PINK1 expr mod inactive, Gal4-VP16 FLuc 11µM, RORg inh 7.1µM and Sfp PPTase inh inactive.
Screening Cc1nc2nc(NC(=O)C(C)(C)C)[nH]n2c(=O)c1Cc1ccccc1 returned Epigenetic derep inactive, PINK1 expr mod inactive and ClpP mod inactive.
For O=C(Nc1ccc2nc(-c3ccccc3)[nH]c2c1)c1ccco1 the results were Epigenetic derep inactive, PINK1 expr mod inactive, ClpP mod 28µM, Gal4-VP16 FLuc inactive[0.365 µM], RORg inh inconclusive and Sfp PPTase inh inactive.
Screening CC(C)CCNC(=O)c1ccc2c(c1)NC(=O)C(CS(=O)(=O)Cc1cccc(Br)c1)N2 (stereo not drawn) returned Epigenetic derep inconclusive, PINK1 expr mod inactive and ClpP mod inconclusive.
`COc1cc(NC(=S)N2c3ccccc3CC2C)cc(OC)c1` (stereo not drawn) gave PINK1 expr mod inactive, ClpP mod inactive, Gal4-VP16 FLuc 17.8µM, RORg inh 8.91µM and Sfp PPTase inh inactive.
Screening O=C(O)CNC(=S)N(Cc1cccs1)C1CCCCC1 returned Epigenetic derep inactive, PINK1 expr mod inactive, ClpP mod inactive, Gal4-VP16 FLuc inactive, RORg inh inactive and Sfp PPTase inh inactive.
Screening COc1ccc(NS(=O)(=O)c2cc(NC(=O)C3CC3)ccc2N2CCCCC2)cc1 returned Epigenetic derep inactive, PINK1 expr mod inactive, Gal4-VP16 FLuc inactive, RORg inh inactive and Sfp PPTase inh inactive.
O=C(NCC1Cc2cccc(-c3ncccn3)c2O1)C1CCCO1 (stereo not drawn) was read as PINK1 expr mod inactive.
Screening Cc1cc(Cl)cc(Cl)c1OCC(=O)NCc1ccco1 returned Epigenetic derep inactive, PINK1 expr mod inactive, ClpP mod inactive, Gal4-VP16 FLuc inconclusive, RORg inh inconclusive and Sfp PPTase inh inconclusive.
CCOc1cccc(=O)c2c(C)n(Cc3ccccc3)c(C)c12 was read as Epigenetic derep inactive, PINK1 expr mod inactive, ClpP mod inactive, Gal4-VP16 FLuc inactive, RORg inh inactive and Sfp PPTase inh inactive.
`CCOc1ccc(S(=O)(=O)N(CC(=O)Nc2ccc3c(c2)OCO3)c2ccccc2)cc1` gave Epigenetic derep inactive, PINK1 expr mod inactive and ClpP mod inactive.
For COc1ccc(NC(=O)Nc2sc(NS(=O)(=O)c3ccccc3)nc2C)cc1 the results were Epigenetic derep inactive, PINK1 expr mod inactive, Gal4-VP16 FLuc inactive, RORg inh inconclusive and Sfp PPTase inh 45µM.
Screening COc1ccc(-c2c3c(=O)n(C)c(=O)n(C)c3c3c(-c4ccccc4)nc4ccccc4n23)cc1 returned Epigenetic derep inactive, PINK1 expr mod inactive and ClpP mod inconclusive.
For Cc1ccc(NC(=O)c2c(C)oc3ncnc(N4CCCCC4)c23)c(C)c1 the results were Epigenetic derep inactive, PINK1 expr mod inconclusive and ClpP mod inactive.
For O=C(Nc1nnc(-c2ccc3c(c2)CCCC3)o1)C1CCCCC1 the results were Epigenetic derep inactive, PINK1 expr mod inactive, ClpP mod inactive, Gal4-VP16 FLuc inactive, RORg inh inconclusive and Sfp PPTase inh inactive.
